Reference: PubChem BioAssay (NCI)
About 83,000 compounds went through this panel and 20% of them were active in at least one assay; those are over-represented in the sample as a whole.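 Step 1: grow cells in 96-well plates. Step 2: add test compound at a single concentration. Step 3: incubate 48 h. Step 4: record percent growth.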 Activity calls are given as the source filed them. Rule for the calls: active = growth percent below 10; inactive = the rest.

Experiments:
Experiment in all cases: NCI-60 one-dose screen, 48 h (100 = growth as untreated, 0 = no growth, -100 = all killed)
Conditions in all cases: 10 µM unless noted
HCT-15 colon = tested on: HCT-15 colon
HT29 colon = tested on: HT29 colon
SNB-75 CNS = tested on: SNB-75 CNS
SNB-19 CNS = tested on: SNB-19 CNS
U251 CNS = tested on: U251 CNS
PC-3 prostate = tested on: PC-3 prostate
SK-MEL-5 melanoma = tested on: SK-MEL-5 melanoma
UACC-62 melanoma = tested on: UACC-62 melanoma
LOX IMVI melanoma = tested on: LOX IMVI melanoma
SK-MEL-28 melanoma = tested on: SK-MEL-28 melanoma
SK-MEL-2 melanoma = tested on: SK-MEL-2 melanoma
EKVX NSCLC = tested on: EKVX NSCLC
UO-31 renal = tested on: UO-31 renal
TK-10 renal = tested on: TK-10 renal
ACHN renal = tested on: ACHN renal
CAKI-1 renal = tested on: CAKI-1 renal
A498 renal = tested on: A498 renal
CCRF-CEM leukemia = tested on: CCRF-CEM leukemia
MOLT-4 leukemia = tested on: MOLT-4 leukemia
SN12C renal = tested on: SN12C renal

Measured: growth

CCN1C(=O)N(CC)C2C1NC(=S)N2/N=C/C=C/c1ccccc1 (stereo not drawn)
active: HT29 colon 3.6% | SK-MEL-5 melanoma -30% | A498 renal -6.35% | CCRF-CEM leukemia 2.75% | MOLT-4 leukemia 8.08%
inactive: HCT-15 colon 12.4% | SNB-75 CNS 42.2% | SNB-19 CNS 19.5% | U251 CNS 15.5% | PC-3 prostate 20.6% | UACC-62 melanoma 23% | LOX IMVI melanoma 14.3% | SK-MEL-28 melanoma 61% | SK-MEL-2 melanoma 10.6% | EKVX NSCLC 27.8% | UO-31 renal 40.7% | TK-10 renal 49.6% | ACHN renal 22.8% | CAKI-1 renal 27.2%

C#Cc1ccc(NC(=O)Cc2ccc(/C=C/C(=O)c3nccn3C)cc2)cc1
active: HT29 colon 6.76%
inactive: HCT-15 colon 23% | SNB-75 CNS 12.7% | SNB-19 CNS 39.3% | U251 CNS 15.1% | PC-3 prostate 39.6% | SK-MEL-5 melanoma 87.3% | UACC-62 melanoma 72.9% | LOX IMVI melanoma 24.1% | SK-MEL-28 melanoma 107% | SK-MEL-2 melanoma 103% | EKVX NSCLC 78.4% | UO-31 renal 58.7% | TK-10 renal 94.9% | ACHN renal 96.5% | CAKI-1 renal 47.7% | A498 renal 105% | CCRF-CEM leukemia 21.4% | MOLT-4 leukemia 40.8%

CN(C)CCOc1ccc(/C(=C(/CCCCCCCCCC[P+](c2ccccc2)(c2ccccc2)c2ccccc2)c2ccccc2)c2ccccc2)cc1
active: HCT-15 colon -88.7% | HT29 colon -68.5% | SNB-75 CNS -88.7% | SNB-19 CNS -92.1% | U251 CNS -75% | PC-3 prostate -86% | SK-MEL-5 melanoma -97.1% | UACC-62 melanoma -82.7% | LOX IMVI melanoma -89.9% | SK-MEL-28 melanoma -94.1% | SK-MEL-2 melanoma -75.9% | EKVX NSCLC -86.1% | UO-31 renal -90.3% | TK-10 renal -82.7% | ACHN renal -95.8% | CAKI-1 renal -93.2% | A498 renal -92.9% | CCRF-CEM leukemia -56% | MOLT-4 leukemia -60%

O=C(/C=C/c1ccco1)c1ccc(Nc2ccnc3cc(Cl)ccc23)cc1
inactive: HCT-15 colon 59.7% | HT29 colon 23.4% | SNB-75 CNS 105% | SNB-19 CNS 95.1% | U251 CNS 56.5% | PC-3 prostate 80.5% | SK-MEL-5 melanoma 68.8% | UACC-62 melanoma 108% | LOX IMVI melanoma 76.6% | SK-MEL-28 melanoma 103% | SK-MEL-2 melanoma 86.5% | EKVX NSCLC 85.2% | SN12C renal 90.6% | TK-10 renal 116% | ACHN renal 96.5% | CAKI-1 renal 96% | A498 renal 33.6% | CCRF-CEM leukemia 45.1% | MOLT-4 leukemia 10.8%

Cc1ccc(-c2nn(CC(=O)N3CCOCC3)c(N)c2C#N)cc1
inactive: HCT-15 colon 105% | HT29 colon 112% | SNB-75 CNS 89.4% | SNB-19 CNS 97.4% | U251 CNS 99.4% | PC-3 prostate 100% | SK-MEL-5 melanoma 102% | UACC-62 melanoma 93.1% | LOX IMVI melanoma 100% | SK-MEL-28 melanoma 102% | SK-MEL-2 melanoma 103% | EKVX NSCLC 102% | UO-31 renal 84.7% | TK-10 renal 105% | ACHN renal 101% | CAKI-1 renal 87.3% | A498 renal 91.3% | CCRF-CEM leukemia 101% | MOLT-4 leukemia 103%

C[C@H]1c2ccccc2CN1CCCOc1cc2c(cc1OCC1CC1)C1(CCCC1)C(N)=N2
inactive: SNB-75 CNS 74.9% | SNB-19 CNS 83.9% | U251 CNS 48.7% | PC-3 prostate 44.6% | UACC-62 melanoma 57.4% | SK-MEL-2 melanoma 54% | EKVX NSCLC 72.8% | UO-31 renal 29.3% | TK-10 renal 92.7% | ACHN renal 69% | CAKI-1 renal 18.5% | A498 renal 32.5% | CCRF-CEM leukemia 54.6% | MOLT-4 leukemia 36.4%
active: HCT-15 colon 2.62% | HT29 colon 2.94% | SK-MEL-5 melanoma -84.6% | LOX IMVI melanoma -70.2% | SK-MEL-28 melanoma -61%

COc1cc2c(c(OC)c1OC)CCC(c1cccc(NC(=O)c3cccc(Cl)c3)c1)O2 (stereo not drawn)
inactive: HCT-15 colon 83.6% | HT29 colon 73.7% | SNB-75 CNS 85.6% | SNB-19 CNS 91.8% | U251 CNS 91.1% | PC-3 prostate 66.6% | SK-MEL-5 melanoma 79.6% | UACC-62 melanoma 68.1% | LOX IMVI melanoma 96.2% | SK-MEL-28 melanoma 92.1% | SK-MEL-2 melanoma 95.7% | EKVX NSCLC 85.9% | UO-31 renal 64.2% | TK-10 renal 90.2% | ACHN renal 90.7% | CAKI-1 renal 97.9% | A498 renal 63.9% | CCRF-CEM leukemia 78.2% | MOLT-4 leukemia 57.9%

O=C(O)/C=C/c1cn(-c2ccccc2)nc1-c1ccc(F)cc1
inactive: HCT-15 colon 101% | HT29 colon 107% | SNB-75 CNS 87.9% | SNB-19 CNS 92.2% | U251 CNS 96.2% | PC-3 prostate 84.4% | SK-MEL-5 melanoma 93.9% | UACC-62 melanoma 88.3% | LOX IMVI melanoma 95.2% | SK-MEL-28 melanoma 104% | SK-MEL-2 melanoma 106% | EKVX NSCLC 97.2% | SN12C renal 91.1% | TK-10 renal 103% | ACHN renal 92% | CAKI-1 renal 88.9% | A498 renal 76.1% | CCRF-CEM leukemia 86.4% | MOLT-4 leukemia 109%

COc1cc2ncnc(Nc3ccc(S(=O)(=O)Nc4cc(C)on4)cc3)c2cc1OCCCN1CCOCC1
inactive: HCT-15 colon 105% | HT29 colon 101% | SNB-75 CNS 90.8% | SNB-19 CNS 101% | U251 CNS 95.2% | PC-3 prostate 103% | SK-MEL-5 melanoma 97.1% | UACC-62 melanoma 104% | LOX IMVI melanoma 96.4% | SK-MEL-28 melanoma 115% | SK-MEL-2 melanoma 101% | EKVX NSCLC 93.4% | SN12C renal 104% | TK-10 renal 95.3% | ACHN renal 106% | CAKI-1 renal 98% | A498 renal 104% | CCRF-CEM leukemia 104% | MOLT-4 leukemia 101%

Cc1ccc(Nc2oc(-c3ccccc3)nc2[P+](c2ccccc2)(c2ccccc2)c2ccccc2)cc1
active: HCT-15 colon -34.4% | HT29 colon -28.1% | SNB-75 CNS -2.21% | SNB-19 CNS 0.303% | U251 CNS -58% | PC-3 prostate -21.1% | SK-MEL-5 melanoma -99.7% | UACC-62 melanoma -35.4% | LOX IMVI melanoma -100% | SK-MEL-28 melanoma 1.52% | SK-MEL-2 melanoma -69.1% | EKVX NSCLC -31.3% | UO-31 renal -72.8% | TK-10 renal -32.2% | ACHN renal 2.5% | CAKI-1 renal -29.8% | A498 renal -52.2% | CCRF-CEM leukemia 6.27% | MOLT-4 leukemia -2.23%

CCN(CC)CCCNc1cc(OC)cc2cccnc12
inactive: HCT-15 colon 99.7% | HT29 colon 91.6% | SNB-75 CNS 111% | SNB-19 CNS 109% | U251 CNS 94.8% | PC-3 prostate 93.8% | SK-MEL-5 melanoma 95.3% | UACC-62 melanoma 110% | LOX IMVI melanoma 97.2% | SK-MEL-28 melanoma 126% | SK-MEL-2 melanoma 109% | EKVX NSCLC 107% | SN12C renal 97.7% | TK-10 renal 109% | ACHN renal 110% | CAKI-1 renal 103% | A498 renal 81.5% | CCRF-CEM leukemia 114% | MOLT-4 leukemia 104%

COc1cccc(/C=C/C(=O)/C=C(/C=C/c2cccc(OC)c2OC)OB(F)F)c1OC
active: CCRF-CEM leukemia 7.53% | MOLT-4 leukemia 9.58%
inactive: HCT-15 colon 29.4% | HT29 colon 49.2% | SNB-75 CNS 65.8% | SNB-19 CNS 77.7% | U251 CNS 36.4% | PC-3 prostate 57.9% | SK-MEL-5 melanoma 93.4% | UACC-62 melanoma 42.4% | LOX IMVI melanoma 18.2% | SK-MEL-28 melanoma 50.7% | SK-MEL-2 melanoma 110% | EKVX NSCLC 87.7% | SN12C renal 43% | TK-10 renal 68% | ACHN renal 19.6% | CAKI-1 renal 35.8% | A498 renal 122%

O=c1[nH]c(CN2CCN(c3ccccc3)CC2)nc2c(Br)cc(Br)cc12
inactive: HCT-15 colon 71.5% | HT29 colon 105% | SNB-75 CNS 95.8% | SNB-19 CNS 108% | U251 CNS 101% | PC-3 prostate 103% | SK-MEL-5 melanoma 109% | UACC-62 melanoma 84.4% | LOX IMVI melanoma 99.7% | SK-MEL-28 melanoma 108% | SK-MEL-2 melanoma 91.2% | EKVX NSCLC 96.3% | UO-31 renal 77.8% | TK-10 renal 120% | ACHN renal 101% | CAKI-1 renal 99.7% | A498 renal 121% | CCRF-CEM leukemia 88.9% | MOLT-4 leukemia 89.6%

C=C1C(=O)O[C@H]2[C@H]1CC/C(COC(=O)NCc1ccc(Cn3c(=O)sn(CCCC)c3=O)cc1)=C\CC[C@@]1(C)O[C@@H]21
inactive: HCT-15 colon 24.4% | SNB-75 CNS 82.7% | SNB-19 CNS 100% | U251 CNS 60.4% | PC-3 prostate 59.9% | SK-MEL-5 melanoma 96.3% | UACC-62 melanoma 53.3% | LOX IMVI melanoma 26.8% | SK-MEL-28 melanoma 55.5% | SK-MEL-2 melanoma 81.5% | EKVX NSCLC 91.1% | SN12C renal 49.5% | TK-10 renal 14.7% | ACHN renal 15.2% | CAKI-1 renal 40.6% | A498 renal 100%
active: HT29 colon 0.335% | CCRF-CEM leukemia -22.4% | MOLT-4 leukemia 1.1%

CC(C)(C)[C@H](OCc1cn([C@H]2C[C@@H](O)[C@@H](CO)O2)c(=O)[nH]c1=O)c1ccc(C#Cc2ccccc2)cc1[N+](=O)[O-]
inactive: HCT-15 colon 69.8% | HT29 colon 62.3% | SNB-75 CNS 67% | SNB-19 CNS 82.4% | U251 CNS 68.9% | PC-3 prostate 19.3% | SK-MEL-5 melanoma 75.4% | UACC-62 melanoma 66.9% | LOX IMVI melanoma 84.7% | SK-MEL-28 melanoma 101% | SK-MEL-2 melanoma 81.3% | EKVX NSCLC 67.4% | UO-31 renal 72% | TK-10 renal 61.7% | ACHN renal 77.4% | CAKI-1 renal 79.3% | A498 renal 95% | CCRF-CEM leukemia 72.2%

CC(C)=CC(=O)C1C(=O)c2ccccc2C1=O
inactive: HCT-15 colon 95% | HT29 colon 111% | SNB-75 CNS 90% | SNB-19 CNS 94.7% | U251 CNS 95.1% | PC-3 prostate 100% | SK-MEL-5 melanoma 99.2% | UACC-62 melanoma 94.3% | LOX IMVI melanoma 96.8% | SK-MEL-28 melanoma 108% | SK-MEL-2 melanoma 102% | EKVX NSCLC 99.4% | SN12C renal 95.1% | TK-10 renal 108% | ACHN renal 97.1% | CAKI-1 renal 81% | A498 renal 87.6% | CCRF-CEM leukemia 98.1% | MOLT-4 leukemia 103%
